We go through 15 molecules from PubChem BioAssay (NCI).

Some test systems named below: NCI-H23 lung; NCI-H226 lung; NCI-H322M lung; HOP-62 NSCLC; NCI-H460 lung; HOP-92 NSCLC; A549/ATCC NSCLC; 786-0 renal; COLO 205 colon; NCI-H522 lung.
Assay in all cases: NCI-60 one-dose screen, 48 h (100 = growth as untreated, 0 = no growth, -100 = all killed)
What all share (conditions): 10 µM unless noted

Structures are written as SMILES. Compounds without any hit were thinned out: in the full panel of roughly 83,000, 20% have a hit.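 The test compound was applied at a single concentration to cells in 96-well plates for 48 hours, and percent growth was recorded.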 A number with no mark means an inactive call. Calls of active or inactive are those of the source. Rule for the calls: active = growth percent below 10; inactive = the rest.

As for `O=C1/C(=C/c2ccc3c(c2)OCO3)SC(=S)N1CCc1ccc(O)cc1`, the growth in the assay on NCI-H23 lung was 94.1%; with NCI-H226 lung it was 102%; in the assay with NCI-H322M lung, 97.3%; in the assay with HOP-62 NSCLC, 102%; in the assay with NCI-H460 lung, 102%; with HOP-92 NSCLC, 72%. The growth in the assay with A549/ATCC NSCLC is 93.5%; in the assay on 786-0 renal, 75.2%; in the assay on COLO 205 colon it was 116%.
On to `COc1ccc2c(c1)c(-c1nonc1-c1cn(C)c3ccccc13)cn2C`, for which the growth in the assay with NCI-H23 lung is 27.9%; in the assay on NCI-H226 lung, 27.3%; with NCI-H322M lung, 42.2%; in the assay on HOP-62 NSCLC it was 33.1%; in the assay on NCI-H460 lung, 16.3%; with HOP-92 NSCLC, 47.8%. Moreover, the growth in the assay with A549/ATCC NSCLC was 30.3%; with 786-0 renal it was 44.2%; in the assay on COLO 205 colon, 17.7%.
With `COc1cc(/C=C/c2cc(O)c3cc(C(C)=O)c(=O)oc3c2)cc2c1O[C@]1(C)CC[C@@H](O)C(C)(C)[C@H]1C2`, the growth with NCI-H23 lung is 52.1%; in the assay with NCI-H226 lung, 76.4%; with NCI-H322M lung, 67.6%; in the assay with HOP-62 NSCLC, 50.4%; in the assay with NCI-H460 lung, 23%; in the assay with HOP-92 NSCLC it was 33.2%. The values for the growth with A549/ATCC NSCLC, in the assay with 786-0 renal and in the assay on COLO 205 colon were 52.2%, -1.22% (active) and 89.8%, respectively.
As for `O=Nc1c(O)c(Cl)cc2ccccc12`, the growth in the assay on NCI-H23 lung was 92.3%; with NCI-H226 lung, 78.9%; in the assay with NCI-H322M lung, 102%; in the assay with HOP-62 NSCLC, 75.1%; in the assay on NCI-H460 lung it was 90.3%; in the assay with HOP-92 NSCLC it was 112%. Moreover, the results for the growth with A549/ATCC NSCLC, in the assay with 786-0 renal and with COLO 205 colon were 93%, 105% and 70.9%, respectively.
As to `CC(=O)O[C@H]1CC[C@]2(C)[C@H]3CC=C4[C@@H]5CC(C)(C)CC[C@]5(C(=O)NCCNCCN)CC[C@@]4(C)[C@]3(C)CC[C@H]2C1(C)C`, the growth in the assay on NCI-H23 lung was 70.1%; with NCI-H226 lung, 73.5%; in the assay on NCI-H322M lung, 67.3%; with HOP-62 NSCLC it was -86.7% (active); in the assay with NCI-H460 lung it was -69.8% (active); with HOP-92 NSCLC, -45.3% (active). Further, the growth with A549/ATCC NSCLC is -71.1% (active); in the assay on 786-0 renal it was -95.3% (active); with COLO 205 colon, -92.7% (active).
As for `CC(O)CN1CC(O)=C(c2nc3ccccc3s2)C1=N` (stereo not given), the growth was 83% in the assay with NCI-H23 lung; 103% with NCI-H226 lung; 111% in the assay with NCI-H322M lung; 95.2% in the assay on HOP-62 NSCLC; 113% in the assay on NCI-H460 lung; 88.1% with HOP-92 NSCLC. Moreover, the results for the growth with A549/ATCC NSCLC, with 786-0 renal and in the assay with COLO 205 colon were 116%, 100% and 108%, respectively.
As to `CC[C@@H]1O[C@H](O[C@@H](c2cnc[nH]2)[C@H](NC(=O)c2nc([C@H](CC(N)=O)NC[C@@H](N)C(N)=O)nc(N)c2C)C(=O)N[C@H](C)[C@H](O)[C@H](C)C(=O)N[C@@H](C(=O)NCCc2nc(-c3nc(C(=O)NCCCCN=C(N)N)cs3)cs2)[C@@H](C)O)[C@H](O[C@@H]2O[C@H](CO)[C@H](O)[C@H](OC(N)=O)[C@@H]2O)[C@H](C)[C@@H]1C`, the growth was 20.9% with NCI-H23 lung; 13% with NCI-H226 lung; 105% with NCI-H322M lung; 15.6% with HOP-62 NSCLC; 12.5% with NCI-H460 lung; 11.4% with HOP-92 NSCLC. Also, the growth in the assay with A549/ATCC NSCLC was 36.6%; with 786-0 renal, 25.4%; in the assay on COLO 205 colon it was 64.2%.
`Cc1cc(C)nc(SC2=C(Nc3cccc(Cl)c3)C(=O)N(Cc3ccccc3)C2=O)n1`: the growth in the assay on NCI-H23 lung was 82% [30 µM]; in the assay with NCI-H226 lung, 83% [30 µM]; with NCI-H322M lung, 88.8% [30 µM]; in the assay with HOP-62 NSCLC, 90.3% [30 µM]; in the assay on NCI-H460 lung it was 62.5% [30 µM]; in the assay on HOP-92 NSCLC it was -7.47% [30 µM] (active). Moreover, the growth is 26.4% [30 µM] in the assay on A549/ATCC NSCLC, 72.1% [30 µM] with 786-0 renal and 78.2% [30 µM] in the assay with COLO 205 colon.
`COc1cccc(/C=C2\Oc3cc(OCCN4CCCC4)ccc3C2=O)c1`: the growth is 92.2% with NCI-H23 lung; 99.2% in the assay with NCI-H226 lung; 92.7% in the assay with NCI-H322M lung; 96.3% with HOP-62 NSCLC; 93.8% with NCI-H460 lung; 69.6% in the assay on HOP-92 NSCLC. Further, the growth in the assay on A549/ATCC NSCLC was 99%; with 786-0 renal, 95.8%; in the assay on COLO 205 colon it was 93.8%.
For the molecule `CC1=CC(=NN=c2cc(C)n([O-])c(C)c2)C=C(C)[N+]1=O`, the growth in the assay with NCI-H23 lung is 95.5%; with NCI-H226 lung it was 64.2%; in the assay on NCI-H322M lung, 114%; in the assay with HOP-62 NSCLC, 79.6%; in the assay on NCI-H460 lung, 102%; in the assay on HOP-92 NSCLC it was 93.2%. The growth in the assay with A549/ATCC NSCLC was 87.4%; in the assay on 786-0 renal it was 79.3%; in the assay with COLO 205 colon, 29.8%.
On to `O=S(=O)(Nc1ccc(NS(=O)(=O)c2ccccc2)c(Cl)c1)c1ccccc1`, for which the growth in the assay with NCI-H23 lung is 103%; in the assay with NCI-H226 lung, 102%; in the assay on NCI-H322M lung, 115%; with HOP-62 NSCLC, 110%; with NCI-H460 lung, 102%; in the assay on HOP-92 NSCLC, 95.3%. The growth in the assay with A549/ATCC NSCLC was 101%; in the assay on 786-0 renal it was 103%; in the assay on COLO 205 colon, 114%.
On to `COc1cc(/C=C/C(=O)Nc2cccnc2Nc2ccc(F)cc2)cc(OC)c1OC`, for which the growth was 99.6% in the assay with NCI-H23 lung; 99% in the assay on NCI-H226 lung; 107% in the assay with NCI-H322M lung; 103% with HOP-62 NSCLC; 112% in the assay on NCI-H460 lung; 74.8% in the assay on HOP-92 NSCLC. For the same molecule, the growth with NCI-H522 lung is 48.9%; with 786-0 renal it was 92.8%; in the assay with COLO 205 colon, 113%.
With `CON1C(=O)CC[C@]2(C)[C@H]3CC[C@@H]4C([C@@]5(C)CCC(=O)O5)CC[C@@]4(C)[C@]3(C)CC[C@H]2C1(C)C` (stereo not given in full), the growth is 95.6% in the assay with NCI-H23 lung; 94.9% in the assay on NCI-H226 lung; 108% in the assay with NCI-H322M lung; 98.4% in the assay on HOP-62 NSCLC; 103% with NCI-H460 lung; 95.3% with HOP-92 NSCLC. The values for the growth in the assay with A549/ATCC NSCLC, with 786-0 renal and in the assay on COLO 205 colon were 102%, 100% and 124%, respectively.
With `COc1ccc(SC2c3ccc(C)cc3Oc3nc(N)c(C#N)c(N)c32)cc1` (stereo not given), the growth is -43.8% (active) with NCI-H23 lung; -63.9% (active) in the assay on NCI-H226 lung; 5.34% (active) with NCI-H322M lung; -10.6% (active) in the assay with HOP-62 NSCLC; -49.6% (active) in the assay on NCI-H460 lung; -56.7% (active) in the assay on HOP-92 NSCLC. Besides, the growth is 19.9% with A549/ATCC NSCLC, -95.4% (active) in the assay with 786-0 renal and -66.5% (active) in the assay on COLO 205 colon.
On to `N#C/C(=C\c1ccc(-c2ccc(Cl)c(Cl)c2)o1)c1nc(-c2ccco2)cs1`, for which the growth in the assay with NCI-H23 lung was 86.6%; in the assay with NCI-H226 lung, 81.5%; in the assay with NCI-H322M lung, 79.8%; in the assay with HOP-62 NSCLC, 79.9%; in the assay with NCI-H460 lung, 87.7%; in the assay on HOP-92 NSCLC, 109%. In addition, the growth in the assay with A549/ATCC NSCLC is 113%; in the assay on 786-0 renal, 110%; with COLO 205 colon, 106%.
